aSyn 5UTR act = Activators via SNCA 5'UTR binding, MLPCN | alpha-synuclein 5'UTR reporter, activators screen | activity score, % (tested at 7.5 µM), hits read low | 300,000 tested, 7.1% active | AID 1814; in the data active means activity score below about -60%
A number is an active result; i = inactive. Not all results are given here.

SMILES	aSyn 5UTR act
Cc1cc(C(=O)CSc2cccc[n+]2[O-])c(C)n1-c1ccc(Br)cc1	-150
COc1nccnc1NS(=O)(=O)c1ccc(NCc2cc(Br)ccc2O)cc1	-83
Cc1[nH]c2ccccc2c1C(=O)/C=C/c1ccccc1	-98
O=C(CSc1nnc(NC(=O)c2ccccc2F)s1)NCc1ccc(F)cc1	-84
O=C1c2ccccc2C(=O)c2c1ccc1c(=O)n(-c3ccccc3)[nH]c21	-110
COC(=O)CSc1nc2ccccn2c(=O)c1C=O	-172.7
CCOC(=O)c1c(C)[nH]c(N=Nc2ccc(C)cc2)c1C	-270.9
Cc1nc(-c2ccc(NC(=O)C3CC3)cc2)cs1	-160.5
COc1ccc(-c2nc(C#N)c(NCCc3ccccc3)o2)cc1	-145.8
COc1ccc(Nc2oc(-c3ccc(OC)cc3)nc2C#N)cc1	-132.4
COc1ccc(N=C2C(=Nc3ccc(OC)cc3)N(c3ccccc3)C(=S)N2C(=O)c2ccc(Cl)cc2)cc1	-200
CN(C(=O)COC(=O)c1nc(Cl)c(Cl)c(Cl)c1Cl)C1CCS(=O)(=O)C1 (configuration not stated)	-210
Cc1cccnc1N(C(=O)Nc1cccc(Cl)c1)C1=NCC(C)(C)S1	-66
O=c1c2c3c(sc2nc(NCCO)n1Cc1ccco1)CCCCC3	-118
Cc1cccc(N/N=C/c2ccncc2)c1	-109
CCCCC(=O)N/N=C(C)/C=C/c1ccccc1F	-76
O=C(NC1CCCC1)c1noc2c1CCCCC2	-134
Cc1nc(-c2ccccc2)nc2[nH]c(=O)n(-c3ccccc3)c(=O)c12	-93
COc1cc2ccccc2cc1C(=O)Nc1sc2c(c1C(N)=O)CCN(C(C)C)C2	i
CCOc1ccc(NC(=O)N2CCc3ccccc3C2)cc1	-92.1
COc1cc(Cn2c(-c3nonc3N)nc3ccccc32)ccc1C	i
Cc1ccc(Nc2nc(-c3ccccc3)c(CC(=O)O)s2)cc1	-154.8
N#Cc1ccccc1CSc1ccc(-c2nc3ccccc3[nH]2)cn1	-120.5
O=C(Nc1nc2ccccc2[nH]1)C1CCN(S(=O)(=O)c2cccs2)CC1	-70
O=C1/C(=C/Nc2ccc3c(c2)OCO3)CCc2ccccc21	i
SMILES	aSyn 5UTR act
COc1ccc2sc(NC(=O)CC(C)C)nc2c1	-120
Cc1cc(C(=O)COC(=O)c2ccc[nH]c2=O)c(C)n1C	-68
O=C(Nc1cccnc1Cl)c1ccc(Cl)cc1	-147.8
c1ccc(-n2cnc3cc(NCc4ccco4)ccc32)cc1	-161.1
COc1ccc2nc(/N=C\N(C)C)sc2c1	-92
Cn1c(=NC(=O)COc2ccccc2)sc2cccc(F)c21	-150
CCOc1ccc(C(=O)CSc2nnc3ccccn23)cc1	-153.9
CCN(CC)C(=O)CSC(=Nc1ccccc1F)NC#N	-109
CNC(=O)c1ccc(NC(=O)/C=C/c2cccc(F)c2)cc1	-97.7
O=C(NC1CCCCCCC1)c1c(O)c2ccccc2[nH]c1=O	-99.4
CCOc1ccc(N/C=C/C(=O)c2ccc(OC)cc2)c([N+](=O)[O-])c1	-118.2
CCS(=O)(=O)c1ccc2oc(Nc3ccccc3Cl)nc2c1	-154
O=S(=O)(Cc1cc(-c2ccccc2)no1)c1ccccc1	-77.1
CCOc1cc(/C=C2\COc3ccccc3C2=O)cc(Br)c1OCC(=O)N(C)C	-121
COc1cc(C(=O)Nc2cccc(-c3nc4cc(C)ccc4o3)c2)cc(OC)c1OC	-162.1
Cc1ccc(NC(=O)/C=C/c2ccco2)nc1	-63
O=C(Nc1cc(C(F)(F)F)ccc1Cl)C(Sc1nnc(-c2cccs2)o1)c1ccccc1 (configuration not stated)	-109
Cc1ccc(O)c(NC(=S)NC(=O)c2ccccc2Cl)c1	-120
CCOc1ccc(C2Sc3ccccc3NC3=C2C(=O)OC3)cc1 (configuration not stated)	-78
C/C(=N/NC(=O)c1ccoc1C)c1ccc(NC(=O)C2CCCC2)cc1	-120.9
c1ccc(COc2ccc(OCCCNC3CCCC3)cc2)cc1	-70
COc1ccc(C(=O)Nc2cc(-c3ccc(C)cc3)no2)cc1	-65.3
O=C1CC(c2ccc3c(c2)OCCO3)Oc2ccc([N+](=O)[O-])cc21 (configuration not stated)	-163
Cc1ccc(C)c(NC(=O)c2cc(-c3ccccc3O)n[nH]2)c1	-198
Cn1nc(C(=O)Nc2nc3ccccc3[nH]2)ccc1=O	-94.2
SMILES	aSyn 5UTR act
CC1=NN(C(N)=S)C(=O)C1N=Nc1ccc(C)cc1C (configuration not stated)	-102.5
Cc1ccc(C(=O)NCCn2cc(SCC(=O)Nc3nnc(C)s3)c3ccccc32)cc1	-109
O=C(CSc1nc2ccccc2o1)c1ccccc1	-95
Cc1ccc(C)c(Nc2c([N+](=O)[O-])cc(C(=O)N3CC(=O)Nc4ccccc43)cc2[N+](=O)[O-])c1	i
Cc1ccc(NC(=O)c2cccs2)cc1[N+](=O)[O-]	-93.8
C/C(=N/Nc1nc(-c2ccc(Cl)cc2)cs1)c1cccs1	-75
Cc1cc(C)c(C#N)c(SCc2nc3ccccc3[nH]2)n1	-173
Cc1ccc(-c2nc(N/N=C/c3cccnc3)c3ccccc3n2)cc1	-258
COC(=O)[C@@H]1CCCN1C(=O)CCc1nnc(CCC2CCCCC2)o1	-116
O=C(NCc1cccs1)c1nc(-c2cccs2)no1	-100
Cc1ccc(C)c(-c2csc(Nc3ncccn3)n2)c1	-66
CCOC(=O)c1cc2nc(Nc3ccc(OC)cc3)sc2s1	-83
COC(=O)c1ccccc1NC(=O)c1noc2c1CCCC2	-79
O=C(COC(=O)c1cccs1)c1ccc2c(c1)OCCO2	-176.4
Cc1ccc(-c2noc(C3CCCN(C(=O)c4ccccc4Br)C3)n2)o1 (configuration not stated)	-92
O=C(Nc1ccc2[nH]ncc2c1)c1ccc(F)cc1	-90

From PubChem
